Eight compounds from PubChem BioAssay (Tox21) can be followed below.

Values joined by “and” are separate entries in the source; they are usually repeats but may differ in a detail not shown here. Equal entries are not always repeated. Records with an inconclusive call do not appear. Some compounds were tested as several samples or in several runs, with calls that do not always agree. Active and inactive are the calls of the source. Unless noted, the call rests on the fitted dose curve.

Assay [1] is described as follows: Nuclear factor erythroid 2-related factor 2/antioxidant responsive element (Nrf2/ARE) small molecule agonists: qHTS cell viability counter screen in human keratinocytes (AID 1919968; active means well fitted curve in the direction sought with a large enough effect in the repeat runs; an effect the other way counts as inactive or inconclusive; further: nearly all actives have a fitted effect of over 55% in size). Summed up:
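Viability counter-screen: KeratinoSens reporter cells, DMSO-delivered compounds, 23 h at 37 C, CellTiter-Fluor fluorescence.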
Background: In qHTS, concentration-response curves come from the screen itself.

A short description of assay [2]: Nuclear factor erythroid 2-related factor 2/antioxidant responsive element (Nrf2/ARE) small molecule agonists: luciferase reporter gene qHTS assay in human keratinocytes (AID 1919969). Further: nearly all actives have a fitted effect of over 35% in size. Further: potency means the concentration at half of the fitted maximal effect. Background: Reporter assays use an easily measured gene product as a stand-in for the process of interest.
Assay [3] concerns the target Gonadotropin-releasing hormone receptor (Homo sapiens) (UniProt P30968). Description: Human gonadotropin-releasing hormone receptor (GnRHR) small molecule agonists, calcium flux assay in GnRHR-HEK293 cells (AID 1920063). Further: nearly all actives have a fitted effect of over 35% in size. Summed up:
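Tox21-format agonist screen using human GnRHR-expressing HEK293 cells and a fluorescent calcium dye; kinetic 3-min fluorescence reading after compound addition, 15-point concentration series run in triplicate.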
On the technique in general: A change in cytosolic calcium serves as a functional read-out for many receptors and channels.

The target in assay [4] is KiSS-1 receptor (Homo sapiens) (UniProt Q969F8). Description: Human kisspeptin (KISS1R) small molecule agonists, calcium flux assay in KISS1R-HEK293 cells (AID 1920064; active means well fitted curve in the direction sought with a large enough effect in the repeat runs; an effect the other way counts as inactive or inconclusive). Summed up:
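Intracellular calcium mobilization in KISS1R-HEK293 cells was recorded by fluorescence (Ex/Em 480/540) for 3 min following compound addition to cells pre-loaded 1 h with calcium dye.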

The nature of assay [5]: G protein-coupled receptor (GPCR) small molecule agonists, calcium flux assay: HEK293 wild type cell line counter screen (AID 1920065). A digest of the protocol: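 In this agonist-mode screen, ATP is the positive control and DMSO the vehicle. Cells grow 18 h before a 1 h dye incubation at 37 C; signal is taken at Ex/Em 480/540 over 3 min.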
A short description of assay [6]: p53 small molecule agonists, cell-based qHTS assay with human liver microsomes (AID 1963577). A digest of the protocol:
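Compounds act here after metabolic activation: human liver microsomes and NADPH, both at 0.5 mg/mL final, were co-added to p53RE-bla cells. Incubation ran 16 h at 37 C, followed by LiveBLAzer detection.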

Assay [7] can be described thus: p53 small molecule agonists, cell-based qHTS assay with rat liver microsomes (AID 1963578). A digest of the protocol:
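Read-out is beta-lactamase reporter fluorescence (LiveBLAzer, 2 h, room temperature, dark) in p53RE-bla cells treated 16 h at 37 C with compound, rat liver microsomes and NADPH, both 0.5 mg/mL final.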

Assay [8] is described as follows: p53 small molecule agonists, cell-based qHTS assay with human liver microsomes: qHTS cell viability counter screen (AID 1963579). Further: nearly all actives have a fitted effect of over 45% in size. Summed up:
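Cells carrying the p53 response-element beta-lactamase reporter are treated for 16 h at 37 C with test compounds in the presence of human liver microsomes and NADPH (both 0.5 mg/mL final); ATP-based CellTiter-Glo luminescence then reports viability.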

Assay [9] can be described thus: p53 small molecule agonists, cell-based qHTS assay with rat liver microsomes: qHTS cell viability counter screen (AID 1963580). Further: nearly all actives have a fitted effect of over 45% in size. A digest of the protocol: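 In HCT-116 cells carrying a p53 response element-bla reporter, compounds were metabolically activated in situ by rat liver microsomes with NADPH over 16 h. Cell ATP content then served as the cytotoxicity measure.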

Assay [10] is described as follows: p53 small molecule agonists, cell-based qHTS assay: qHTS cell viability counter screen (AID 1963581). Further: nearly all actives have a fitted effect of over 45% in size. Summed up:
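Compounds are pinned onto HCT-116 p53RE-bla cells and left 16 h at 37 C. Following the reporter FRET read, ATP is quantified by CellTiter-Glo luminescence after 30 min at room temperature.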

Assay [11] in a line: p53 small molecule agonists, cell-based qHTS assay (AID 1963582; active means well fitted activation curve with a large enough effect in the signal ratio in the repeat runs, not every such curve was filed as active; the % refers to the signal ratio). A digest of the protocol:
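Agonist activity was scored from beta-lactamase FRET fluorescence in p53RE-bla cells treated 16 h at 37 C with compounds in DMSO, substrate incubation being 2 h at room temperature.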

The target of assay [12] is 5-hydroxytryptamine receptor 2A (Homo sapiens) (UniProt P28223). Description: 5-hydroxytryptamine receptor 2A (HTR2A) small molecule antagonists, cell-based qHTS assay (AID 1963586). Further: nearly all actives have a fitted effect of over 45% in size. Summed up: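 Antagonist-mode intracellular calcium assay: DOI (4 nM) added after 5 min compound pre-incubation at room temperature to dye-loaded HTR2A-CHO cells. Fluorescence followed for 3 min, sampled every second.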
5-hydroxytryptamine receptor 2A (Homo sapiens), sequence (P28223 whole entry, looked up): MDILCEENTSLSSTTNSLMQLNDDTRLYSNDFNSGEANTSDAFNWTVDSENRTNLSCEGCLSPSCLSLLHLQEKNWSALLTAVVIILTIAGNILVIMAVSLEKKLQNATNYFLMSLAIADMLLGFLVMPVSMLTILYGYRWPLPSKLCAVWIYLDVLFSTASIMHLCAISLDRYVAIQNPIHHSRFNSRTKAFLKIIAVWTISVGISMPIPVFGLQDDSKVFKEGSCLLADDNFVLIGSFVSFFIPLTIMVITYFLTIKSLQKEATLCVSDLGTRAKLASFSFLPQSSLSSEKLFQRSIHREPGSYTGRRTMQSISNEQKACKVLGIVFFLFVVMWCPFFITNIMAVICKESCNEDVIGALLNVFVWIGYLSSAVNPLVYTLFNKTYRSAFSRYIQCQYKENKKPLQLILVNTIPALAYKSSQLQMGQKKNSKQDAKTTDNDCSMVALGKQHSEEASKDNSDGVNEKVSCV

Assay [13] has the same target. Description: 5-hydroxytryptamine receptor 2A (HTR2A) small molecule agonists, cell-based qHTS assay (AID 1963587). Further: nearly all actives have a fitted effect of over 30% in size. Summed up:
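HTR2A-CHO cells, plated 18 h at 37 C/5% CO2, dye-loaded 1 h at 37 C; compounds in DMSO added by pin tool (agonist mode). Intracellular calcium flux read as kinetic fluorescence on FDSS over 2 min at 1 s intervals.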

For assay [14], the target named is Muscarinic acetylcholine receptor M1 (Homo sapiens) (UniProt P11229). Description: Cholinergic receptor muscarinic 1 (CHRM1) small molecule antagonists, cell-based qHTS assay (AID 1963588). Further: nearly all actives have a fitted effect of over 40% in size. A digest of the protocol: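 CHRM1-CHO calcium-flux assay, antagonist mode. Cells were seeded 18 h, dye-loaded 1 h at 37 C and given compound for 5 min at RT, then acetylcholine was added at 50nM. FDSS fluorescence was read 3 min; 15 concentrations, three runs.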
Muscarinic acetylcholine receptor M1 (Homo sapiens), sequence (P11229 whole entry, looked up): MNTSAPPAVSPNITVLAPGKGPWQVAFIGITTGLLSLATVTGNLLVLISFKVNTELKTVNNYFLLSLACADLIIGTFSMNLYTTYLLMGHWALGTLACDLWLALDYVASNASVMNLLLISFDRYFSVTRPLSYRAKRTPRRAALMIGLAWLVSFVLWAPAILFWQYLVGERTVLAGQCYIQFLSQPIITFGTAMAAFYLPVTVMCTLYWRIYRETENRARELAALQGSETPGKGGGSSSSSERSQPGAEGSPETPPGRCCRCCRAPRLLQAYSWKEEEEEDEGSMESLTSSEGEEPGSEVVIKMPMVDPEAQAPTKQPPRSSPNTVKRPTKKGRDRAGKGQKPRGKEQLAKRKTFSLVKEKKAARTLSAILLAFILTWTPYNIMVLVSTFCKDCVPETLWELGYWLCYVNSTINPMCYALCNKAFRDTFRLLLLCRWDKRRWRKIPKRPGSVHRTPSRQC

The target is the same in assay [15]. Description: Cholinergic receptor muscarinic 1 (CHRM1) small molecule agonists, cell-based qHTS assay (AID 1963589). Further: nearly all actives have a fitted effect of over 35% in size. Summed up: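 Stable CHRM1-CHO cells (human receptor) were incubated 18 h, dye-loaded for 1 h at 37 C and exposed to test compounds for agonist activity, with calcium-dependent fluorescence followed kinetically.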
Assay [16] is described as follows: cAMP Responsive Elements (CRE) small molecule agonists, cell-based qHTS assay (AID 1963590). A digest of the protocol:
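FRET-based beta-lactamase readout (LiveBLAzer B/G, 2 h RT) quantified CRE activation in HEK 293T CRE-bla cells after 3 h treatment with DMSO-dissolved compounds.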

Assay [17] in a line: cAMP Responsive Elements (CRE) small molecule antagonists, cell-based qHTS assay (AID 1963591; active means well fitted inhibition curve with a large enough effect in the signal ratio in the repeat runs, not every such curve was filed as active; the % refers to the signal ratio). A digest of the protocol: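 qHTS in CRE-bla HEK 293T cells: compound in DMSO, then 0.25 uM NKH477 (final), 3 h at 37 °C/5% CO2; beta-lactamase FRET read-out after 2 h substrate incubation.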
Assay [18] concerns the target Beta-2 adrenergic receptor (Homo sapiens) (UniProt P07550). In words: Adrenergic beta2 receptor (ADRB2) small molecule antagonists, cell-based qHTS assay (AID 1963592). Further: series mostly up to about 92 µM; nearly all actives have a fitted effect of over 50% in size. Summed up:
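Cells (CHO, stable ADRB2 overexpression) incubated 18-20hr at 37C; compounds added from DMSO; agonist mix (1nM isoproterenol, 100uM IBMX, 25uM Ro-20-1724) added; 0.5hr RT; d2-cAMP and anti-cAMP-cryptate added; 1hr RT; 665/615 nm read.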

Assay [19] shares this target. Description: Adrenergic beta2 receptor (ADRB2) small molecule agonists, cell-based qHTS assay (AID 1963593).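 Further: CHO cells stably overexpressing human ADRB2.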 Summed up:
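CHO cells stably over-expressing ADRB2 were plated overnight at 37C, then dosed with compounds plus a stimulation mix containing 100uM IBMX and 25uM Ro-20-1724 for 0.5hr at room temperature. cAMP was measured by HTRF competition, 1hr.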

In assay [20] the target is D(2) dopamine receptor (Homo sapiens) (UniProt P14416). Description: Dopamine D2 receptor (DRD2) small molecule agonists, cell-based qHTS assay (AID 1963594). Further: nearly all actives have a fitted effect of over 35% in size. Summed up:
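HEK293 cells stably expressing DRD2 were cultured 24 h at 37 C, then given Ro20-1724 (0.1 mM final) and compounds for 10 min at room temperature. NKH477 (200nM) was then added for 30 min. cAMP was read by HTRF.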

D(2) dopamine receptor (Homo sapiens), sequence (P14416 whole entry, looked up): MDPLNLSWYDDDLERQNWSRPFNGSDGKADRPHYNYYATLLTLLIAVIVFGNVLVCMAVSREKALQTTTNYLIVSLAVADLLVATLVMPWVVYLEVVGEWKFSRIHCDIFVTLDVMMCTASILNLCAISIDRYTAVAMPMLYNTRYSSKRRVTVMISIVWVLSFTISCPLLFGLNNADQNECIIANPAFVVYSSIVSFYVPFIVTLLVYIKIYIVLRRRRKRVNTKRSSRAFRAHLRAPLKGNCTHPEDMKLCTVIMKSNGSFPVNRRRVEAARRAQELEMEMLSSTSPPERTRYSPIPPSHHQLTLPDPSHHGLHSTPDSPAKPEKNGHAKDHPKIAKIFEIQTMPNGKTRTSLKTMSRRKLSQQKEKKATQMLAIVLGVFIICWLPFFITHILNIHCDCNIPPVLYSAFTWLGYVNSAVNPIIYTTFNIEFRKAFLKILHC
Beta-2 adrenergic receptor (Homo sapiens), sequence (P07550 whole entry, looked up): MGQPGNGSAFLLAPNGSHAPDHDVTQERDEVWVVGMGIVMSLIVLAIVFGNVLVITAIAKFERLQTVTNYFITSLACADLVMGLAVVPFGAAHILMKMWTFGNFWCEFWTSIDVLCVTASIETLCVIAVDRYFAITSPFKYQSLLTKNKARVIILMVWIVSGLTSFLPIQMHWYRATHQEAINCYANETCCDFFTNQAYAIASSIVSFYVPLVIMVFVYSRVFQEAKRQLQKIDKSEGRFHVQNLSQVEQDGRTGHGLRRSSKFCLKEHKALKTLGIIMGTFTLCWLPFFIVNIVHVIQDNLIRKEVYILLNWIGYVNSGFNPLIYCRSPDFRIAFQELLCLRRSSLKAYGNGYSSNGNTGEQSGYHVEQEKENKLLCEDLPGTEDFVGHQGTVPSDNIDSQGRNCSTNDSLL
KiSS-1 receptor (Homo sapiens), sequence (Q969F8 whole entry, looked up): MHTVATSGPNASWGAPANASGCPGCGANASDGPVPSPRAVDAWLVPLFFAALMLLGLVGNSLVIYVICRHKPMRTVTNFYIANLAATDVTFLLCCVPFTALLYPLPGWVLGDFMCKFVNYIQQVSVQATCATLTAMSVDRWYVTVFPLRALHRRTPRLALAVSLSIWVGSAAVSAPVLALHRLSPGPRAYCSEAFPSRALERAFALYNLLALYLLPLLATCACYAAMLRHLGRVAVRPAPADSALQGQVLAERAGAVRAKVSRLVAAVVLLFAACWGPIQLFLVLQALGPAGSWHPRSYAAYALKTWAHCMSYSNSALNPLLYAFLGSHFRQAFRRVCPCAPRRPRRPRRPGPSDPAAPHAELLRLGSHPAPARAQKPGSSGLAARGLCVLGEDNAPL
Gonadotropin-releasing hormone receptor (Homo sapiens), sequence (P30968 whole entry, looked up): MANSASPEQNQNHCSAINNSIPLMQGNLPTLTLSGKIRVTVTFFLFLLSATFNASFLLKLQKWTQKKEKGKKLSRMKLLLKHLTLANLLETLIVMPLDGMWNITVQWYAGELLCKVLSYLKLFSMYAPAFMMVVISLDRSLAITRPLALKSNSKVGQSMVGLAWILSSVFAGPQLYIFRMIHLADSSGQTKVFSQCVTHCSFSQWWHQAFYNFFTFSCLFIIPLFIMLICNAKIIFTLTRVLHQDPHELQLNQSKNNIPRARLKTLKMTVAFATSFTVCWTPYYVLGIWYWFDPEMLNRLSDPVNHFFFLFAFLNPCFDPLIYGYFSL

For `O=C(NCN1CCOCC1)c1cnccn1`, the Potency entry in assay [1], in assay [2], in [3], in assay [4], in assay [5] and in assay [6] was “inactive” throughout. In addition, the Potency entry in [7], in [8], in assay [9], in assay [10], in assay [11] and in assay [12] was “inactive” each time. The Potency result in assay [13], in [14], in [15], in assay [16], in assay [17] and in [18] was “inactive” in each case. Besides, the Potency entry in assay [19] and in assay [20] was “inactive” in each case.

For `NCCNCCN`, the Potency result in assay [1], in assay [2], in assay [3], in [4], in [5] and in [6] was “inactive” each time. The Potency entry in assay [7], in [8], in [9], in assay [10], in assay [11] and in assay [12] was “inactive” in each case. For the same compound, the Potency entry in assay [13], in assay [14], in [15], in assay [16], in assay [17] and in assay [18] was “inactive” in each case. Moreover, the Potency entry in assay [19] and in assay [20] was “inactive” each time.

Consider `CC(C)=CCC/C(C)=C/C(=O)O`, for which the Potency entry in assay [1], in [2], in assay [3], in [4], in assay [5] and in assay [6] was “inactive” throughout. The Potency entry in assay [7], in assay [8], in [9], in assay [10], in [11] and in assay [12] was “inactive” throughout. Also, the Potency entry in assay [13], in [14], in assay [15], in assay [16], in assay [17] and in [18] was “inactive” in each case. Besides, the Potency result in assay [19] and in assay [20] was “inactive” throughout.

For `CCCCCCS`, the Potency result in assay [1], in assay [2], in [3], in assay [4], in [5] and in [6] was “inactive” each time. The Potency result in assay [7], in assay [8], in [9], in assay [10], in assay [11] and in [12] was “inactive” each time. The Potency entry in assay [13], in [14], in [15], in assay [16], in [17] and in [18] was “inactive” each time. Further, the Potency entry in [19] and in assay [20] was “inactive” each time.

Regarding `CCCC(C)CCC(C)=O` (stereo not given), the Potency result in [1], in [2], in [3], in [4], in [5] and in assay [6] was “inactive” throughout. Further, the Potency result in assay [7], in [8], in [9], in assay [10], in assay [11] and in assay [12] was “inactive” each time. Further, the Potency result in [13], in assay [14], in assay [15], in assay [16], in assay [17] and in assay [18] was “inactive” throughout. The Potency entry in assay [19] and in assay [20] was “inactive” throughout.

For `C/C(=C1\CCOC(=O)S1)N(C=O)Cc1cnc(C)nc1N`, the Potency result in assay [1], in assay [2], in assay [3], in assay [4], in [5] and in assay [6] was “inactive” each time. The Potency entry in assay [7], in [8], in assay [9], in [10], in assay [11] and in [12] was “inactive” in each case. Moreover, the Potency result in assay [13], in assay [14], in assay [15], in assay [16], in [17] and in [18] was “inactive” in each case. In addition, the Potency entry in [19] and in [20] was “inactive” each time.

As for `ON=C1CCCCC1`, the Potency result in [1], in [3], in [4], in assay [5], in [6] and in [7] was “inactive” each time. The Potency entry in assay [8], in assay [9], in assay [10], in assay [11], in assay [12] and in [13] was “inactive” throughout. The Potency result in assay [14], in assay [15], in assay [16], in assay [17], in assay [18] and in assay [19] was “inactive” each time. Besides, the Potency entry in assay [20] was “inactive”. In addition, the Potency result in assay [2] is “inactive and 68.6 µM (active)”.

For the compound `CCCCCCC(C)(C)C(=O)O`, the Potency entry in assay [1], in [2], in [3], in assay [4], in [5] and in assay [6] was “inactive” in each case. For the same compound, the Potency result in assay [7], in assay [8], in assay [9], in [10], in assay [11] and in [12] was “inactive” in each case. The Potency entry in assay [13], in assay [14], in [15], in [16], in assay [17] and in assay [18] was “inactive” each time. The Potency entry in [19] and in assay [20] was “inactive” throughout.
